Assay results taken from article PMC12820563, “FoxP3 forms a head-to-head dimer in vivo and stabilizes its multimerization on adjacent microsatellites”.
Whole data set: some 16,000 sequences, median “rpm ratio (pull-down/input)” near 0.5, cut for the highest 2% near 5.5. For the sample, the highest values were picked, then their nearest neighbours and some sequences at random.

What follows are sequences tested against T1, MBP-FoxP3dN (Mus musculus, UniProt Q99JB6 188-423) (assay: PD-seq (MBP pull-down with sequencing); 20 mM Tris-HCl pH 7.5, 100 mM NaCl, 1.5 mM MgCl2, 0.4 uM protein, 0.1 uM dsDNA library, 30 min, room temperature, amylose pull-down; high values mean tight binding). Conditions: protein: recombinant; tags: His6-MBP; chain copies: 2; dsDNA, one strand shown.
T1 sequence: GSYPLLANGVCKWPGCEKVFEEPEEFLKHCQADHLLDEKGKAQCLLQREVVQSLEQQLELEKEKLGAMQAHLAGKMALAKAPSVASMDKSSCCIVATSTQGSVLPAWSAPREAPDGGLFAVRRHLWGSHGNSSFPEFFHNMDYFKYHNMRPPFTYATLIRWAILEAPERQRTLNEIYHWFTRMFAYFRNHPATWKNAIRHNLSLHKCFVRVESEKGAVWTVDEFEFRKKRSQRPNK
How it was run: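 His6-MBP-tagged mouse FoxP3 or FoxP1 fragment lacking the N-terminus, expressed in E. coli, was mixed at 0.4 µM with 0.1 µM Klenow-filled double-stranded degenerate DNA library. Incubation was 30 min at room temperature in Tris pH 7.5 buffer with NaCl and MgCl2. Complexes were caught on amylose resin and washed three times; DNA was released with proteinase K, PCR-barcoded and Illumina-sequenced. Binding is reads-per-million enrichment, pull-down over input, with replicates pooled.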
With “GATGATTGTTCTCCCAGCTGATGAATTCTTTACGTCGAGTAAACAAATTTTCCTAATCTTTCTGTTCAAGCGCCATCTAC” the binding signal was 0.372 RPM ratio (pull-down/input). In the case of “GATGATTGTTCTCCCAGCTGATGAATTGTGCATTTCGAGTAAACAAATTTTCCTAATCTTTCTGTTCAAGCGCCATCTAC”, the binding signal was 7.44 RPM ratio (pull-down/input). For “GATGATTGTTCTCCCAGCTGATGAATTTAGCCTCTCGAGTAAACAAATTTTCCTAATCTTTCTGTTCAAGCGCCATCTAC”, the binding signal was 5.79 RPM ratio (pull-down/input). For “GATGATTGTTCTCCCAGCTGATGAATTTTATATATCGAGTAAACAAATTTTCCTAATCTTTCTGTTCAAGCGCCATCTAC”, the binding signal was 1.65 RPM ratio (pull-down/input). With “GATGATTGTTCTCCCAGCTGATGAATTTTTCAGTTCGAGTAAACAAATTTTCCTAATCTTTCTGTTCAAGCGCCATCTAC” the binding signal was 0.248 RPM ratio (pull-down/input). “GATGATTGTTCTCCCAGCTGATGAATTTGTCTACTCGAGTAAACAAATTTTCCTAATCTTTCTGTTCAAGCGCCATCTAC” was tested, and the binding signal was 5.77 RPM ratio (pull-down/input). With “GATGATTGTTCTCCCAGCTGATGAATTGGGTGGATCGAGTAAACAAATTTTCCTAATCTTTCTGTTCAAGCGCCATCTAC” the binding signal was 0.423 RPM ratio (pull-down/input). “GATGATTGTTCTCCCAGCTGATGAATTTTCTGTTTCGAGTAAACAAATTTTCCTAATCTTTCTGTTCAAGCGCCATCTAC” was tested, and the binding signal was 0.343 RPM ratio (pull-down/input). In the case of “GATGATTGTTCTCCCAGCTGATGAATTGTTCACGTCGAGTAAACAAATTTTCCTAATCTTTCTGTTCAAGCGCCATCTAC”, the binding signal was 0.396 RPM ratio (pull-down/input). With “GATGATTGTTCTCCCAGCTGATGAATTATCCCGGTCGAGTAAACAAATTTTCCTAATCTTTCTGTTCAAGCGCCATCTAC” the binding signal was 0.208 RPM ratio (pull-down/input). In the case of “GATGATTGTTCTCCCAGCTGATGAATTGTGTTGTTCGAGTAAACAAATTTTCCTAATCTTTCTGTTCAAGCGCCATCTAC”, the binding signal was 8.43 RPM ratio (pull-down/input). “GATGATTGTTCTCCCAGCTGATGAATTGCTCACATCGAGTAAACAAATTTTCCTAATCTTTCTGTTCAAGCGCCATCTAC” was tested, and the binding signal was 0.686 RPM ratio (pull-down/input). With “GATGATTGTTCTCCCAGCTGATGAATTAGAGATGTCGAGTAAACAAATTTTCCTAATCTTTCTGTTCAAGCGCCATCTAC” the binding signal was 0.424 RPM ratio (pull-down/input). For “GATGATTGTTCTCCCAGCTGATGAATTATGAGAGTCGAGTAAACAAATTTTCCTAATCTTTCTGTTCAAGCGCCATCTAC”, the binding signal was 0.397 RPM ratio (pull-down/input). For “GATGATTGTTCTCCCAGCTGATGAATTTTTTTACTCGAGTAAACAAATTTTCCTAATCTTTCTGTTCAAGCGCCATCTAC”, the binding signal was 0.35 RPM ratio (pull-down/input). With “GATGATTGTTCTCCCAGCTGATGAATTACTCATCTCGAGTAAACAAATTTTCCTAATCTTTCTGTTCAAGCGCCATCTAC” the binding signal was 0.431 RPM ratio (pull-down/input). For “GATGATTGTTCTCCCAGCTGATGAATTTGCTGTGTCGAGTAAACAAATTTTCCTAATCTTTCTGTTCAAGCGCCATCTAC”, the binding signal was 6.29 RPM ratio (pull-down/input). For “GATGATTGTTCTCCCAGCTGATGAATTTGGTTATTCGAGTAAACAAATTTTCCTAATCTTTCTGTTCAAGCGCCATCTAC”, the binding signal was 3.56 RPM ratio (pull-down/input). With “GATGATTGTTCTCCCAGCTGATGAATTCTTAATCTCGAGTAAACAAATTTTCCTAATCTTTCTGTTCAAGCGCCATCTAC” the binding signal was 0.28 RPM ratio (pull-down/input). With “GATGATTGTTCTCCCAGCTGATGAATTGGCATCCTCGAGTAAACAAATTTTCCTAATCTTTCTGTTCAAGCGCCATCTAC” the binding signal was 4.28 RPM ratio (pull-down/input). In the case of “GATGATTGTTCTCCCAGCTGATGAATTCTTTGGCTCGAGTAAACAAATTTTCCTAATCTTTCTGTTCAAGCGCCATCTAC”, the binding signal was 0.217 RPM ratio (pull-down/input). “GATGATTGTTCTCCCAGCTGATGAATTCGAGTTATCGAGTAAACAAATTTTCCTAATCTTTCTGTTCAAGCGCCATCTAC” was tested, and the binding signal was 0.746 RPM ratio (pull-down/input). With “GATGATTGTTCTCCCAGCTGATGAATTAATAGAGTCGAGTAAACAAATTTTCCTAATCTTTCTGTTCAAGCGCCATCTAC” the binding signal was 0.294 RPM ratio (pull-down/input). With “GATGATTGTTCTCCCAGCTGATGAATTGTGTTCATCGAGTAAACAAATTTTCCTAATCTTTCTGTTCAAGCGCCATCTAC” the binding signal was 1.77 RPM ratio (pull-down/input). For “GATGATTGTTCTCCCAGCTGATGAATTTTGCATTTCGAGTAAACAAATTTTCCTAATCTTTCTGTTCAAGCGCCATCTAC”, the binding signal was 6.44 RPM ratio (pull-down/input). For “GATGATTGTTCTCCCAGCTGATGAATTCCGTCAATCGAGTAAACAAATTTTCCTAATCTTTCTGTTCAAGCGCCATCTAC”, the binding signal was 0.393 RPM ratio (pull-down/input). “GATGATTGTTCTCCCAGCTGATGAATTTTGTCGATCGAGTAAACAAATTTTCCTAATCTTTCTGTTCAAGCGCCATCTAC” was tested, and the binding signal was 1.18 RPM ratio (pull-down/input). In the case of “GATGATTGTTCTCCCAGCTGATGAATTTCGCGAGTCGAGTAAACAAATTTTCCTAATCTTTCTGTTCAAGCGCCATCTAC”, the binding signal was 0.675 RPM ratio (pull-down/input). “GATGATTGTTCTCCCAGCTGATGAATTCGACAGGTCGAGTAAACAAATTTTCCTAATCTTTCTGTTCAAGCGCCATCTAC” was tested, and the binding signal was 0.284 RPM ratio (pull-down/input). For “GATGATTGTTCTCCCAGCTGATGAATTGTGTTTGTCGAGTAAACAAATTTTCCTAATCTTTCTGTTCAAGCGCCATCTAC”, the binding signal was 8.45 RPM ratio (pull-down/input). For “GATGATTGTTCTCCCAGCTGATGAATTACTGATTTCGAGTAAACAAATTTTCCTAATCTTTCTGTTCAAGCGCCATCTAC”, the binding signal was 0.523 RPM ratio (pull-down/input). In the case of “GATGATTGTTCTCCCAGCTGATGAATTCATACTATCGAGTAAACAAATTTTCCTAATCTTTCTGTTCAAGCGCCATCTAC”, the binding signal was 0.534 RPM ratio (pull-down/input).
